The text below walks through data of PubChem BioAssay.

Activity calls are given as the source filed them.

For one assay, the target named is Albumin (Bos taurus) (UniProt P02769). Nature of the assay: compounds binding labelled BSA control protein – biochemical, small-molecule microarray, Alexa647 label, 635/667 nm fluorescence, artefact control for SMM control protein annotation, profiling panel (AID 1118).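 Note: score merges 667 nm emission intensity and signal-to-noise per printed compound spot.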 Conditions: BSA-A647 binding, fluorescence 635 nm, higher = more signal.
Assay [1] in a line: probe aXIP binding to arrayed compounds – biochemical, NeuroSMM set, 635/667 nm fluorescence, primary screen (AID 1119).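 Note: probe is the protein aXip251-270 applied at 1 µg/mL to compound-printed slides; binding of probe to printed compounds measured as 667 nm fluorescence plus signal to noise.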 The settings on record: small-molecule microarray, higher = more signal, called active from +8 up or from −8 down.
The nature of assay [2]: probe aNOTCH3 binding on compound microarray – biochemical, small-molecule microarray, 635/667 nm fluorescence, primary screen (AID 1120).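 Note: probe is a biotin-tagged antibody raised against NOTCH3 rather than NOTCH3 protein; score merges spot fluorescence near 667 nm with spot signal to noise.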 Conditions: higher = more signal.
The nature of assay [3]: probe aNOTCH2 binding on compound microarray – biochemical, small-molecule microarray, 635/667 nm fluorescence, primary screen (AID 1121).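 Note: score merges feature fluorescence read at 667 nm with its signal to noise.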 Conditions: higher = more signal.
The target of assay [4] is Carbonic anhydrase 2 (Homo sapiens) (UniProt P00918). Nature of the assay: compounds binding carbonic anhydrase 2 – biochemical, small-molecule microarray, Alexa647-labelled CAII, profiling panel (AID 1122). The settings on record: CAII-A647 binding fluorescence, higher = more signal.
A short description of assay [5]: COS7 lysate on small-molecule microarray, probe aHis, 635 nm (AID 1123).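 Note: z-score combines 667nm fluorescence intensity with signal-to-noise per printed compound spot.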 Conditions: COS7 cell lysate, fluorescence, higher = more signal.
The nature of assay [6]: probe aLAP1 signal on lysate-treated microarray – cell lysate, small-molecule microarray, COS7 lysate, primary screen (AID 1124).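 Note: lysate comes from COS7 cells expressing LAP1 and is applied at 0.3 µg/mL; score merges spot fluorescence near 667 nm with signal-to-noise over triplicate slides.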 Conditions: probe aLAP1, fluorescence, higher = more signal.
A further assay concerns Sam68 (KHDRBS1). Nature of the assay: compounds binding KHDRBS1 protein – biochemical, small-molecule microarray, 635 nm fluorescence, primary screen (AID 1125).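 Note: score merges 667 nm channel intensity with signal to noise over triplicate slides.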 Conditions: higher = more signal.
Assay [7] relates to Chordin-like protein 2 (CHRDL2). Nature of the assay: compounds binding chordin-like 2 – biochemical, small-molecule microarray, 635 nm fluorescence, primary screen (AID 1126).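 Note: printed compound slides probed with Chrdl2 protein at 4 µg/mL for 1 h at 4 C; score merges 667 nm emission intensity with signal to noise over three replicate slides.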 Conditions: fluorescence 635 nm, higher = more signal.
Assay [8] has as its target Concanavalin-A (Canavalia ensiformis) (UniProt P02866). Nature of the assay: compounds binding concanavalin A lectin – biochemical, small-molecule microarray, Alexa647 label, 635 nm, artefact control for SMM control protein annotation, primary screen (AID 1127).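 Note: z combines 667 nm emission intensity with signal-to-noise across three replicate slides.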 Conditions: ConA-A647 binding fluorescence, higher = more signal.

Chain of Concanavalin-A (Canavalia ensiformis) (P02866 whole entry, looked up): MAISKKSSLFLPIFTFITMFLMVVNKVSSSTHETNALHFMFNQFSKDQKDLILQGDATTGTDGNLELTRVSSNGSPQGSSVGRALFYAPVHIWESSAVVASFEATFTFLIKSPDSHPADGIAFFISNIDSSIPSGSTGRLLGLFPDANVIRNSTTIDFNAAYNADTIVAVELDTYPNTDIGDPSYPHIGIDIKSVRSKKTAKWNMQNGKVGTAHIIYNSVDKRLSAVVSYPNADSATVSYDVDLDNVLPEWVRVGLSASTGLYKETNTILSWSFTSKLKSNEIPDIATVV
Chain of Albumin (Bos taurus) (P02769 whole entry, looked up): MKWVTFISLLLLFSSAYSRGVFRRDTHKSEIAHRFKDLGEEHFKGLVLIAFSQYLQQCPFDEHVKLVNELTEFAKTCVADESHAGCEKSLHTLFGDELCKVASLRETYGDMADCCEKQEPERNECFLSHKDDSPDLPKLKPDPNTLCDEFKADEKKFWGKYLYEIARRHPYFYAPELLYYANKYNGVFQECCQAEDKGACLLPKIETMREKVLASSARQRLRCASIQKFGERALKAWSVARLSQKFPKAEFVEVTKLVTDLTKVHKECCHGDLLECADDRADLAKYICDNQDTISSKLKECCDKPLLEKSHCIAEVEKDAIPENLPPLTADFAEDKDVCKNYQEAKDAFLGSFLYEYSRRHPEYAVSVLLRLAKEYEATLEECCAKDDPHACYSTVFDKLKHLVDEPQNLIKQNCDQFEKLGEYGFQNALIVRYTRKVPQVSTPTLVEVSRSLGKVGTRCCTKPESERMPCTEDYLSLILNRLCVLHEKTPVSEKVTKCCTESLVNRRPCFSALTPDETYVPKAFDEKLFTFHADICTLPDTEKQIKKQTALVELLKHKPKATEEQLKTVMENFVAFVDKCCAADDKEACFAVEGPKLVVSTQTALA

For `C=CCN1C(=O)[C@]2(O[C@H](CCO)[C@@H]([Si](C)(C)c3ccc(OC)cc3)[C@@H]2C)c2cc(N3CCCCC3=O)ccc21`, the composite z-score is 0.694 with Albumin (Bos taurus); 0.135 in [2]; -0.106 in assay [3]; 0.163 in assay [4]; 1.86 in [5]; 0.279 in assay [6]. In addition, the figures for the composite z-score (in the assay with Sam68 (KHDRBS1); in assay [7]; in assay [8]) were 1.28, 0.122 and 0.877, respectively. Moreover, in assay [1], the composite Z-score is 0.801 (inactive).

In the case of `COc1cc2c(cc1OC)CN(C(=O)[C@@H]1[C@H]3C(=O)O[C@H](c4ccccc4)[C@H](c4ccccc4)N3[C@H](c3ccc(O)cc3)[C@@]13C(=O)Nc1ccc(C#CC4(O)CCCCCC4)cc13)CC2`, the composite z-score is -0.0111 with Albumin (Bos taurus); -0.191 in assay [2]; 0.0834 in [3]; 0.551 in assay [4]; 2.01 in assay [5]; 0.548 in [6]. For the same molecule, the composite z-score was 1.29 with Sam68 (KHDRBS1), 1.03 in [7] and 1.16 in assay [8]. Further, the composite Z-score in assay [1] was 0.841 (inactive).

In the case of `COc1ccc([C@H]2C[C@H]3C(Br)=C[C@@H]2C(=O)[C@]32CO2)cc1`, the composite z-score with Albumin (Bos taurus) is -1.13; in [2] it was -0.176; in [3], -0.075; in assay [4], -0.539; in assay [5] it was -0.442; in assay [6] it was -0.0737. In addition, the values for the composite z-score (in the assay with Sam68 (KHDRBS1); in [7]; in assay [8]) were -0.99, 0.736 and 0.125, respectively. In [1], the composite Z-score was -0.624 (inactive).

As to `CCOC(=O)[C@H]1C/C=C/C[C@H](C(=O)OCC)C(=O)O[C@H]2[C@@H](OC)O[C@H](CO)[C@@H](OC(=O)Nc3ccc(C#N)cc3)[C@@H]2OC1=O`, the composite z-score was 0.842 with Albumin (Bos taurus); -0.307 in assay [2]; -0.159 in [3]; 0.607 in assay [4]; 0.823 in [5]; 0.603 in [6]. Also, the composite z-score in the assay on Sam68 (KHDRBS1) was 0.171; in assay [7], -0.619; in assay [8], -0.175. In addition, in assay [1], the composite Z-score is 0.941 (inactive).

Regarding `O=C1NCC(=O)N2[C@@H]1C[C@@H](C(=O)O)[C@H]2c1cccc(OCCO)c1`, the composite z-score in the assay with Albumin (Bos taurus) was -0.175; in assay [2] it was 2.12; in [3], 1.12; in assay [4], 0.628; in assay [5], 5.25; in assay [6], 1.03. The results for the composite z-score (in the assay with Sam68 (KHDRBS1); in [7]; in assay [8]) were 1.33, 1.6 and 0.945, respectively. The composite Z-score in assay [1] is 10.2 (active).

For `CC(C)(C)OC(=O)CC[C@]1(C(=O)O)N=C(c2ccc(OCCCO)cc2)O[C@H]1c1ccccc1N=[N+]=[N-]`, the composite z-score was 0.82 with Albumin (Bos taurus); 0.786 in [2]; 0.473 in [3]; 0.838 in assay [4]; 2.95 in assay [5]; 0.781 in [6]. For the same molecule, the composite z-score was found to be 0.889 with Sam68 (KHDRBS1), 0.0588 in assay [7] and 0.663 in assay [8]. Further, in [1], the composite Z-score was 0.653 (inactive).

Regarding `O=C1O[C@H](c2ccccc2)[C@H](c2ccccc2)N2[C@H]1[C@@H](C(=O)Nc1nc3ccccc3s1)[C@]1(C(=O)Nc3ccc(C#CCCO)cc31)[C@H]2c1ccc(OCCO)cc1`, the composite z-score in the assay with Albumin (Bos taurus) was determined as 0.797; in assay [2] it was 0.134; in assay [3], 0.0785; in [4] it was 0.419; in assay [5] it was 1.42; in [6] it was 0.516. Further, the composite z-score turned out to be 1.32 in the assay with Sam68 (KHDRBS1), 0.586 in [7] and 1.09 in [8]. In assay [1], the composite Z-score is 0.0956 (inactive).

As for `CC[C@@H]1C=C(C(=O)O)[C@H](c2ccco2)N1S(=O)(=O)c1ccc(C)cc1`, the composite z-score in the assay with Albumin (Bos taurus) is -0.179; in assay [2], -0.128; in assay [3], -0.108; in [4], 0.689; in assay [5], 0.059; in [6] it was 0.591. For the same molecule, the composite z-score in the assay with Sam68 (KHDRBS1) is 0.125; in [7] it was 0.209; in [8], -1.29. Also, the composite Z-score in assay [1] was 0.33 (inactive).

Take `CC(C)(C)OC(=O)CC[C@]12N=C(c3ccc(OCCCO)cc3)O[C@H]1c1ccccc1N(CCS(=O)(=O)c1ccccc1)C2=O`: the composite z-score is 0.0963 with Albumin (Bos taurus); 0.21 in assay [2]; -0.0241 in assay [3]; 0.422 in assay [4]; 2.48 in assay [5]; 0.53 in assay [6]. For the same molecule, the figures for the composite z-score (with Sam68 (KHDRBS1); in assay [7]; in [8]) were 1.3, 0.765 and 1.14, respectively. In assay [1], the composite Z-score is 1.02 (inactive).

Consider `CN1C2C=C(CCCO)C(C3C(=O)N(C(N)=O)C(=O)C32)C1c1ccc(CN2CCCC2)cc1` (stereo not given), for which the composite z-score is -1.07 with Albumin (Bos taurus); -0.326 in assay [2]; -0.152 in assay [3]; -0.452 in assay [4]; -0.0732 in assay [5]; -0.579 in assay [6]. In addition, the composite z-score in the assay on Sam68 (KHDRBS1) was -1.18; in [7], -0.686; in assay [8], -0.34. Further, the composite Z-score in assay [1] was -0.275 (inactive).

In the case of `COc1ccc(C(O)C2C=CC3C(=O)N(C)C(=O)C3N2N2CCCCC2)c2ccccc12` (stereo not given), the composite z-score with Albumin (Bos taurus) is 0.9; in assay [2] it was 0.432; in assay [3] it was -0.0351; in assay [4], 0.448; in [5], 2.89; in assay [6], -0.32. Also, the composite z-score in the assay with Sam68 (KHDRBS1) was 1.31; in [7], -0.147; in [8] it was 1.21. The composite Z-score in assay [1] is 0.476 (inactive).

`CC(C)(C)OC(=O)CC[C@@]12N=C(c3ccc(OCCCO)cc3)O[C@@H]1c1ccccc1N(CCS(=O)(=O)c1ccccc1)C2=O`: the composite z-score was -0.458 with Albumin (Bos taurus); 0.106 in assay [2]; -0.179 in assay [3]; 0.73 in [4]; 1.59 in assay [5]; 0.184 in [6]. The figures for the composite z-score (with Sam68 (KHDRBS1); in assay [7]; in assay [8]) were 0.461, 0.623 and 1.14, respectively. The composite Z-score in assay [1] is 0.733 (inactive).

`COc1ccc(C(=O)O[C@H]2CC[C@]3(C)C4=C(CCC3C2(C)C)[C@]2(C)CC[C@H]([C@H](C)CCCC(C)C)[C@@]2(C)CC4)cc1` (stereo not given in full): the composite z-score in the assay with Albumin (Bos taurus) was 0.12; in [2], 0.236; in assay [3] it was -0.149; in assay [4], -0.008; in assay [5] it was 0.688; in assay [6], 0.064. Besides, the figures for the composite z-score (with Sam68 (KHDRBS1); in [7]; in assay [8]) were 0.154, 0.575 and 0.447, respectively. Besides, in [1], the composite Z-score is -0.482 (inactive).

Consider `C=C(/C(=C/C[C@@H](OC(C)=O)c1ccc(OCCO)cc1)c1cnc2ccccc2c1)C(C)C`, for which the composite z-score in the assay with Albumin (Bos taurus) was 0.444; in assay [2], -0.0362; in assay [3] it was -0.17; in assay [4], 0.425; in assay [5] it was 0.387; in [6], -0.0638. Further, the composite z-score in the assay on Sam68 (KHDRBS1) was 0.713; in [7] it was 0.159; in [8], 0.806. For the same molecule, in assay [1], the composite Z-score is -0.199 (inactive).

For the molecule `COc1cc2c(cc1OC)CN(C(=O)[C@H]1[C@@H]3C(=O)O[C@@H](c4ccccc4)[C@@H](c4ccccc4)N3[C@@H](c3ccc(O)cc3)[C@]13C(=O)Nc1ccc(C#CCNC(N)=O)cc13)CC2`, the composite z-score was -0.176 in the assay with Albumin (Bos taurus); 0.0397 in assay [2]; -0.165 in assay [3]; 0.169 in assay [4]; 0.103 in assay [5]; 0.523 in assay [6]. Also, the values for the composite z-score (in the assay with Sam68 (KHDRBS1); in assay [7]; in [8]) were -0.0579, 0.702 and 0.212, respectively. Further, in assay [1], the composite Z-score is -0.136 (inactive).

With `CC(C)(C)OC(=O)CC[C@@]1(C(=O)NCCN2CCOCC2)N=C(c2ccc(OCCCO)cc2)O[C@@H]1c1ccccc1N=[N+]=[N-]`, the composite z-score stood at 0.641 with Albumin (Bos taurus); 0.375 in assay [2]; 0.103 in assay [3]; 0.742 in assay [4]; 1.81 in [5]; 0.0412 in [6]. Besides, the composite z-score in the assay on Sam68 (KHDRBS1) worked out at 1.33; in [7], 0.178; in assay [8], 0.289. Moreover, the composite Z-score in assay [1] was 0.393 (inactive).
